Assay [1] in a line: inhibitors of TNFa-induced NFkB p65 translocation, primary screen, imaging, HUVEC, MLSMR starter and 10KST1 sets (AID 438;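 active = inhibition above 20% together with a positive visual image hit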;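 note: compound added about 3h40 before a 20 min TNFalpha stimulation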;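 for inhibition: signal is the nuclear over cytoplasmic p65 intensity ratio per well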). To be noted: HUVEC TNFa-induced p65 nuclear translocation; cell count: measured here: nuclei count (cytotoxicity indicator), at 2.08 µM; inhibition: at 2 µM, stronger effect = higher value, 0% TNFa-plus-vehicle, 100% no-TNFa wells.
A short description of assay [2]: reduction of polyQ htt aggregates in cells – imaging, exon1htt(103Q)mCFP cells, high-content imaging, primary screen (AID 483;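 active = visual image review flags a hit and inhibition of aggregation exceeds 20%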;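 note: compound exposure lasted 3 days before fixation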;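 for nuclei count: percent of the per-plate median nuclei count of sample wells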). Conditions: exon1htt(103Q)mCFP cell line, aggregate imaging, at 2 µM; inhibition of aggregation: stronger effect = higher value; nuclei count: measured here: cell count, toxicity.
The nature of assay [3]: endothelial E-selectin expression blockers – imaging, HUVEC, immunofluorescence, MLSMR starter and 10KST1 sets, primary screen (AID 487;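 active = visually confirmed hit in the image check and inhibition above 20%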;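 for inhibition: signal is fraction of cell area covered by stained E-selectin grains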;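 for nuclei count: 100% = median nuclei count of all wells on the same plate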). Conditions: HUVEC TNFalpha-induced E-selectin immunofluorescence imaging, at 2 µM; inhibition: stronger effect = higher value; nuclei count: measured here: cell number, toxicity.
The target in assay [4] is Voltage-gated potassium channel subunit beta-2 (Rattus norvegicus) (UniProt P62483). Briefly: inhibitors of rat Kvbeta2 reductase activity – biochemical, NADPH fluorescence, primary screen (AID 622;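 active = fluorescence slope higher than the sample average by over 3 SD, cut at about -0.22 in these data, passing the limit was not always enough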;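 note: slope of raw intensity against log time taken from 70 to 1610 s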). Conditions: recombinant KvBeta, 4-cyanobenzaldehyde reduction, at 10 µM, stronger effect = higher value.
For assay [5] the target is unchanged. Briefly: enhancers of rat Kvbeta2 NADPH turnover – biochemical, NADPH fluorescence, primary screen (AID 623;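 active = NADPH fluorescence slope more negative than the mean of all samples by about 3 SD, 99.7% confidence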;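 note: fluorescence intensity change per second fitted from 20 to 320 s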). Conditions: Recombinant KvBeta, NADPH fluorescence decrease slope, 10 min; at 10 µM; stronger effect = lower value.
For assay [6], the target named is Alpha-2C adrenergic receptor (Homo sapiens) (UniProt P18825). Briefly: compounds altering alpha2C-coupled GIRK flux – cell-based, HEK293 alpha2C/GIRK1/2, thallium flux, primary screen (AID 624).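 Note: slope of fluorescence ratio to pre-addition baseline per second over 15 to 24 s.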 To be noted: thallium flux BTC fluorescence, at 10 µM, actives lie on both sides.
Assay [7] is described as follows: blockers of RIG-like receptor reporter activation – cell-based, Sendai virus stimulus, luciferase, 10K MLSCN set, TLR/RLR signaling modifier project, primary screen (AID 602276;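 active = inhibition at or above 50% at 10 µM; inactive = inhibition below 50%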;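 note: firefly luciferase from ISG56 promoter only with Renilla not read in this screen; 0% = Sendai virus plus DMSO and 100% = medium plus DMSO without virus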). Conditions: HEK293 RL24 IRF3 luciferase reporter, at 10 µM, stronger effect = higher value. For orientation: A reporter such as luciferase makes a cellular process visible.
The nature of assay [8]: TLR3 IRF3 reporter activation blockers – cell-based, poly I:C stimulus, luciferase, 10K MLSCN set, primary screen (AID 602277;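 active = inhibition of the reporter signal at or above 50%; inactive = inhibition below 50%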). Conditions: HEK293-TLR3 RL24 IRF3 luciferase reporter, at 10 µM, stronger effect = higher value.

By inhibition is commonly meant the change of the read-out against control, counted positive when it falls.

Active and inactive are the calls of the source.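 Rule for the calls, unless noted: active = fluorescence slope after compound addition differing from the mean of all screened samples at 99.7% confidence, in either direction; inactive = the rest.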

Sequence of Alpha-2C adrenergic receptor (Homo sapiens) (P18825 whole entry, looked up): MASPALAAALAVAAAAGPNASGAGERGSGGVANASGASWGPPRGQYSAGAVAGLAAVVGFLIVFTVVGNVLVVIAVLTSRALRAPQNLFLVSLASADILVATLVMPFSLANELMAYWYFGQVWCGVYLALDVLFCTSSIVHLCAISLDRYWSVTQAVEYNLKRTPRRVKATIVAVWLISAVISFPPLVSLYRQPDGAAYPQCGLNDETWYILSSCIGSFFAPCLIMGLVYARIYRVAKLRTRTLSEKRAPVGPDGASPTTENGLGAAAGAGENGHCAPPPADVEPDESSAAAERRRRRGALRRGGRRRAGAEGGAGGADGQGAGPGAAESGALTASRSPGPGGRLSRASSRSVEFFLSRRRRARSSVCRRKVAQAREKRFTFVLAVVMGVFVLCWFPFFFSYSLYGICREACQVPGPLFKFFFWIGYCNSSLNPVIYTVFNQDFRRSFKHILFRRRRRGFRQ
Sequence of Voltage-gated potassium channel subunit beta-2 (Rattus norvegicus) (P62483 whole entry, looked up): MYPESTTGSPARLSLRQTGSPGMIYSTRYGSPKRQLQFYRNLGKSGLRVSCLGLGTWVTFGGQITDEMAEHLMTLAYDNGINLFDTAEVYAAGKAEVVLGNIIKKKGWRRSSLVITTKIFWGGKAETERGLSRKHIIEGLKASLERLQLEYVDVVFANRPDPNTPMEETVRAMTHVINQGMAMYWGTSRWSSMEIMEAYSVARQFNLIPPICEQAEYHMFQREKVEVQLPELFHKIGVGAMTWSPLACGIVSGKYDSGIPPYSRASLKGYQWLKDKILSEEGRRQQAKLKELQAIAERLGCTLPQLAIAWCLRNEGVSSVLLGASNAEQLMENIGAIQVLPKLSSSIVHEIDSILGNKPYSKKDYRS

For the molecule `CCOC(=O)C1CCN(Cc2c(O)ccc3ccccc23)CC1`, in assay [1], the cell count was determined as 596. Also, the inhibition in assay [1] was -3% (inactive); in assay [3] it was -41.8% (inactive); in assay [7] it was 25.4% (inactive); in assay [8], 33.8% (inactive). For the same molecule, the inhibition of aggregation in assay [2] was 3.7% (inactive). In addition, the nuclei count came out at 109% in assay [2] and 124% in assay [3]. Moreover, the fluorescence slope in assay [4] was -0.5 (inactive). The NADPH fluorescence slope in assay [5] is -7.8e-05 (inactive). In addition, the slope in assay [6] is 0.00484 (inactive).
Regarding `O=C(Oc1ccc2ccc(OC(=O)N3CCOCC3)cc2c1)N1CCOCC1`, the cell count in assay [1] was 388. The inhibition is 6.8% (inactive) in assay [1], -7.5% (inactive) in assay [3], -2.44% (inactive) in assay [7] and -16.2% (inactive) in assay [8]. Also, in assay [2], the inhibition of aggregation was -8.9% (inactive). For the same molecule, the values for the nuclei count in assay [2] and in assay [3] were 107% and 111%, respectively. In addition, the fluorescence slope in assay [4] is -0.238 (inactive). In addition, the NADPH fluorescence slope in assay [5] is -1.6e-05 (inactive). Further, the slope in assay [6] is 0.00539 (inactive).
Turning to `CCN(CC(=O)NC1CCS(=O)(=O)C1)C(=O)C(c1ccccc1)c1ccccc1` (centres undefined), in assay [1], the cell count is 887. In addition, the inhibition in assay [1] was 3.8% (inactive); in assay [3] it was -74.7% (inactive); in assay [7] it was 6.14% (inactive); in assay [8], 5.12% (inactive). For the same molecule, the inhibition of aggregation in assay [2] was -12.1% (inactive). Besides, the nuclei count in assay [2] was 105%; in assay [3], 130%. Further, in assay [4], the fluorescence slope was -0.261 (inactive). Moreover, in assay [5], the NADPH fluorescence slope was -5e-05 (inactive). The slope in assay [6] was 0.00562 (inactive).
Take `O=C(O)C1C2C=CC(C3CC23)C1C(=O)NCCc1ccccc1` (centres undefined): the cell count in assay [1] was found to be 494. Also, the inhibition in assay [1] was -7.5% (inactive); in assay [3], -50% (inactive); in assay [7] it was -3.61% (inactive); in assay [8] it was 11.6% (inactive). Also, the inhibition of aggregation in assay [2] is 19.2% (inactive). For the same molecule, the nuclei count in assay [2] is 54%; in assay [3] it was 104%. For the same molecule, the fluorescence slope in assay [4] is -0.467 (inactive). For the same molecule, the NADPH fluorescence slope in assay [5] is -3.5e-05 (inactive). For the same molecule, the slope in assay [6] was 0.00628 (inactive).
`O=C(Nc1nc2c(s1)CCCC2)C1COc2ccccc2O1` (centres undefined): the cell count in assay [1] is 695. In addition, the inhibition in assay [1] is -13.1% (inactive); in assay [3], -26.2% (inactive); in assay [7], 31% (inactive); in assay [8], -19.8% (inactive). In assay [2], the inhibition of aggregation is 30.9% (inactive). For the same molecule, the nuclei count in assay [2] came to 110%; in assay [3] it was 114%. For the same molecule, the fluorescence slope in assay [4] is -0.517 (inactive). Further, in assay [5], the NADPH fluorescence slope was -1.6e-05 (inactive). Moreover, the slope in assay [6] is 0.00646 (inactive).
Turning to `Cc1cc(NC(=O)c2ccc3c(c2)C(=O)N(Cc2cccnc2)C3=O)no1`, the cell count in assay [1] was 770. The inhibition is -6.4% (inactive) in assay [1], -127% (inactive) in assay [3], -5.06% (inactive) in assay [7] and -11.7% (inactive) in assay [8]. Besides, in assay [2], the inhibition of aggregation is 1.8% (inactive). Further, the nuclei count is 107% in assay [2] and 128% in assay [3]. Moreover, in assay [4], the fluorescence slope was -0.615 (inactive). Further, the NADPH fluorescence slope in assay [5] was 1.2e-05 (inactive). Also, the slope in assay [6] was 0.00422 (inactive).
As for `CCOC(=O)Cn1nc(-c2ccc(C)cc2)ccc1=O`, the cell count in assay [1] stood at 534. Also, the inhibition in assay [1] was -21% (inactive); in assay [3], -42.9% (inactive); in assay [7] it was -9.24% (inactive); in assay [8], -5.48% (inactive). The inhibition of aggregation in assay [2] is 31% (inactive). The nuclei count was determined as 121% in assay [2] and 108% in assay [3]. In addition, in assay [4], the fluorescence slope was -0.393 (inactive). For the same molecule, the NADPH fluorescence slope in assay [5] is -0.000149 (inactive). Further, the slope in assay [6] was 0.00747 (inactive).
With `CCOC(=O)C1CSC(CC(=O)Nc2ccc(Cl)cc2)C(=O)N1` (centres undefined), in assay [1], the cell count is 704. Also, the inhibition was 3.9% (inactive) in assay [1], -56.7% (inactive) in assay [3], -5.63% (inactive) in assay [7] and 1.5% (inactive) in assay [8]. Moreover, the inhibition of aggregation in assay [2] is 7.4% (inactive). The nuclei count in assay [2] was determined as 103%; in assay [3], 132%. Also, the fluorescence slope in assay [4] is -0.325 (inactive). For the same molecule, in assay [5], the NADPH fluorescence slope is -4.9e-05 (inactive). Moreover, in assay [6], the slope is 0.00513 (inactive).
In the case of `Clc1cccc(-c2nnc3sc(-c4ccccc4)nn23)c1`, the cell count in assay [1] was determined as 625. Further, the inhibition in assay [1] is -3% (inactive); in assay [3], -30.8% (inactive); in assay [7], -35.9% (inactive); in assay [8], -59.7% (inactive). For the same molecule, the inhibition of aggregation in assay [2] was -8% (inactive). For the same molecule, the nuclei count in assay [2] worked out at 108%; in assay [3], 104%. For the same molecule, the fluorescence slope in assay [4] was -0.372 (inactive). Moreover, in assay [5], the NADPH fluorescence slope is -5.3e-05 (inactive). Besides, the slope in assay [6] was 0.0065 (inactive).
As for `CCC(=O)Nc1c(C#N)c2nc3ccccc3nc2n1-c1ccccc1C`, the cell count in assay [1] came out at 311. Further, the inhibition in assay [1] was -1.9% (inactive); in assay [3], -20.8% (inactive); in assay [7] it was 12.6% (inactive); in assay [8], 21.8% (inactive). Besides, the inhibition of aggregation in assay [2] is 11.4% (inactive). Also, the nuclei count was 83.9% in assay [2] and 95.9% in assay [3]. Also, in assay [4], the fluorescence slope was -0.0512 (inactive). Moreover, the NADPH fluorescence slope in assay [5] is 7.8e-06 (inactive). The slope in assay [6] was 0.00349 (inactive).
`Cc1cccc(N=C2NC(=O)CS2)c1C`: the cell count in assay [1] stood at 333. In addition, the inhibition in assay [1] was -0.6% (inactive); in assay [3] it was 3.7% (inactive); in assay [7] it was 20.6% (inactive); in assay [8] it was 22.9% (inactive). In addition, the inhibition of aggregation in assay [2] is -5.7% (inactive). Besides, the nuclei count came out at 109% in assay [2] and 93.9% in assay [3]. In assay [4], the fluorescence slope is -0.499 (inactive). Besides, the NADPH fluorescence slope in assay [5] was -3.3e-05 (inactive). Moreover, the slope in assay [6] is 0.00501 (inactive).
For `CC1(C)CC(=O)C(C=Nc2ccc3c(c2)OCO3)=C(O)C1`, the cell count in assay [1] was 329. In addition, the inhibition in assay [1] is 1% (inactive); in assay [3] it was -252% (inactive); in assay [7] it was -6.77% (inactive); in assay [8] it was -5.98% (inactive). Also, in assay [2], the inhibition of aggregation was 12.6% (inactive). Besides, the results for the nuclei count in assay [2] and in assay [3] were 104% and 86.4%, respectively. In addition, the fluorescence slope in assay [4] was -0.435 (inactive). In assay [5], the NADPH fluorescence slope is -6.8e-05 (inactive). Further, in assay [6], the slope was 0.00387 (inactive).
`CC(C)(C)C(=O)/C=C(\N)c1ccccn1`: the cell count in assay [1] is 404. Further, the inhibition in assay [1] is -5% (inactive); in assay [3] it was -33.9% (inactive); in assay [7], -0.411% (inactive); in assay [8] it was 2.89% (inactive). In addition, the inhibition of aggregation in assay [2] is 15.3% (inactive). In addition, the nuclei count in assay [2] is 89.1%; in assay [3], 108%. Also, the fluorescence slope in assay [4] is -0.466 (inactive). Besides, the NADPH fluorescence slope in assay [5] was -5.5e-05 (inactive). Moreover, in assay [6], the slope is 0.00639 (inactive).
Consider `CCSc1nnc(NC(=O)c2ccccn2)s1`, for which the cell count in assay [1] is 351. Besides, the inhibition in assay [1] is 2.9% (inactive); in assay [3] it was 21.4% (inactive); in assay [7], 4.15% (inactive); in assay [8], 15.7% (inactive). Moreover, the inhibition of aggregation in assay [2] is 13.2% (inactive). Further, the nuclei count was 85.6% in assay [2] and 102% in assay [3]. For the same molecule, the fluorescence slope in assay [4] is -0.583 (inactive). In addition, the NADPH fluorescence slope in assay [5] was 3.3e-06 (inactive). The slope in assay [6] is 0.00493 (inactive).

The values above are taken from PubChem BioAssay.
